These results are taken from PubChem BioAssay AID2147 (National Center for Advancing Translational Sciences (NCATS), 2009).

Molecules are shown by their SMILES. Hit rate of the full screen: of about 230,000 compounds, about 3,600 (1.6%) were called active. Roughly 15% stayed inconclusive and do not appear here. Calls follow the shape of the dose curve; as a rule, active = well fitted inhibition curve with a large enough effect (not every such curve was filed as active); inconclusive = small, poorly fitted or top-dose-only effect, or another doubt; inactive = no such curve, though single readings can be large or run the other way. The list comes from a sample in which actives are over-represented; it also holds similar structures and randomly drawn compounds. Where a call stands in place of a potency, no number is given.
Also: nearly all actives have a fitted effect of over 50% in size.
Potency is read from the fitted curve at half-maximal effect.

Sequence of Lysine-specific demethylase 4E (Homo sapiens) (B2RXH2 1-337 limits assumed): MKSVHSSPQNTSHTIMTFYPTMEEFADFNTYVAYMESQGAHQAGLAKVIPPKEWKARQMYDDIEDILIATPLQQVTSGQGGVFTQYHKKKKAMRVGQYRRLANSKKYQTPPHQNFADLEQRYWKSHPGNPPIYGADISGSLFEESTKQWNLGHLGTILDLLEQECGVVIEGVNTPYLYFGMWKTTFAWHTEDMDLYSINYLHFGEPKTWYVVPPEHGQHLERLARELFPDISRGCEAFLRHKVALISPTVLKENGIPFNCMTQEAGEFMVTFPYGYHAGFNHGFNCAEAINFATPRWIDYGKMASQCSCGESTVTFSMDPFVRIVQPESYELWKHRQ

This experiment addresses Lysine-specific demethylase 4E (Homo sapiens) (UniProt B2RXH2). The experiment is described as follows: qHTS Assay for Inhibitors of Human Jumonji Domain Containing 2E (JMJD2E). The following applies: JMJD2E catalytic domain, FDH-coupled NADH fluorescence (FDH is formaldehyde dehydrogenase); series mostly up to 57.1 µM. The text has this: Assay Provider: Structural Genomics Consortium [SGC] Screening Center PI: Austin, C.P. Screening Center: NIH Chemical Genomics Center [NCGC] The fine interplay among methylation states of several lysine residues on the tails of histone proteins is a major determinant of the transcriptional state of the associated DNA coding regions and is commonly referred to as the histone code. Histone lysine demethylases catalyze the removal of methyl groups from methylated lysine sidechains on histones H3 and H4, thus antagonizing the reactions catalyzed by histone lysine methyltransferases. […] In search for novel inhibitors of JMJD2E demethylase, a member of the largest set of histone demethylases belonging to the Fe(II) and 2-oxoglutarate oxygenase (2OG) superfamily, we performed a quantitative high-throughput screen (Inglese 2006) by using an assay which utilizes a trimethylated peptide substrate corresponding to a fragment of histone H3 (sequence ARKme3STGGK) with detection of the formaldehyde co-product in real time by a formaldehyde dehydrogenase (FDH) coupled reaction. FDH catalyzes oxidation of formaldehyde to formic acid with the concomitant reduction of the non-fluorescent beta-nicotinamide adenine dinucleotide hydrate (NAD+) cofactor to the fluorescent NADH co-product. References: Inglese, J., Auld, D., Jadhav, A., Johnson, R., Simeonov, A., Yasgar, A., Zheng, W. and Austin, C. Proc Natl Acad Sci USA 2006, 103, 11473-11478. N. R. Rose, S. S. Ng, J. Mecinovic, B. M. Lienard, S. H. Bello, Z. Sun, M. A. McDonough, U. Oppermann and C. J. Schofield, J Med Chem, 2008, 51, 7053-7056. Sakurai, M., Rose, N., Schultz, L., Quinn, A., Jadhav, A., Ng, S., Oppermann, U., Schofield, C.J. and Simeonov, A. Mol BioSystems 2009, in press. S. Michael, D. Auld, C. Klumpp, A. Jadhav, W. Zheng, N. Thorne, C. Austin, J. Inglese and A. Simeonov, Assay Drug Dev Technol, 2008, 6, 637-657.
Reagents and Controls: Ferrous ammonium sulfate, (+)-sodium L-ascorbate, beta-nicotinamide adenine dinucleotide hydrate (NAD+), Tween-20, formaldehyde dehydrogenase from P. putida (FDH), and disodium 2-oxoglutarate were from Sigma (St. Louis, MO). Black solid-bottom 384-well or 1,536-well assay plates were from Greiner Bio-One (Monroe, NC). Enzyme was supplied by Prof. Udo Oppermann, SGC-Oxford. The catalytic domain of human JMJD2E (residues 1-337) was produced as an N-terminally His6-tagged protein in E. coli, and purified by Ni-affinity chromatography and size-exclusion chromatography, and stored in HEPES 50 mM/ NaCl 500 mM pH 7.5, as reported in Rose 2008. The trimethylated histone peptide substrate ARK(me3)STGGK was synthesized and HPLC-purified by the Tufts University Core Facility (Boston, MA). Substrate solution (Sakurai 2009) contained 50 uM ARK(me3)STGGK, 0.00025 U/uL FDH, 50 uM 2-oxoglutarate, 250 uM NAD+, 1 mM ascorbate, and 10 uM ferrous ammonium sulfate. Controls and plate map: Buffer (150 mM HEPES pH 7.5 containing 0.01% Tween-20) in columns 3 and 4 as negative control (no enzyme) and 100 nM JMJD2E final concentration in columns 1,2, and 5-48. Assay Steps: Enzyme and buffer solutions (3 uL) were dispensed into a 1,536-well Greiner black solid-bottom assay plate. The library compounds (23 nL) were transferred using a Kalypsys pintool equipped with 1,536-pin array. The plate was incubated at room temperature (15 min), and then a 1 uL aliquot of substrate solution was added to initiate the reaction. The plate was transferred to ViewLux imager where an initial reading using standard UV optics (Ex 340 nm, Em 450 nm) was obtained. The plate was then removed from the reader, incubated for 30 minutes at room temperature, and returned to the reader for a second fluorescence reading. A fully automated robotic screening system (Kalypsys Inc, San diego, CA) was used to perform the above steps as described previously (Michael 2008). […]
For the compound `CCN(CC)CCN1C(=O)C(=O)/C(=C(/O)c2ccc(OC)c(OC)c2)C1c1ccccn1` (stereo not given), the Potency was 22.4 µM (active).
Then `COCCn1c(SCC(=O)Nc2cc(OC)ccc2OC)nc2c(c1=O)SC(C)C2` (stereo not given), with “inactive”; and `CCOC(=O)c1c(C)oc(C)c(C(=O)OCC)c1=O`, with “inactive”; and `CCCn1nc(C(=O)N2CCCc3ccccc32)c2ccccc2c1=O`, with “inactive”.
For `CCN(CC)c1ccc(/C=N/Nc2nc(C)cc(C)n2)c(O)c1` the value was “inactive”; for `Cc1cc(C)n(CC(C)NCc2c(C(=O)N3CCOCC3)nc3c(C)cccn23)n1` (stereo not given), “inactive”.
`Cc1cc(-c2nnc(CCC(=O)NC(c3ccccc3)c3ccccc3)o2)no1`: the Potency result is “inactive”.
For `O=C(NC(=S)Nc1ccc(S(=O)(=O)N2CCOCC2)cc1)c1ccccc1[N+](=O)[O-]` the value was “inactive”.
For `CSc1n[nH]c(=S)n1N` the value was 31.6 µM (active); for `O=C(Nc1ccccc1)N1CCN(C2c3ccccc3-c3ccccc32)CC1`, “inactive”.
With `O=C(COC(=O)c1c2c(nc3ccccc13)/C(=C\c1cccs1)CCC2)Nc1ccccc1Cl`, the Potency result was “inactive”.
Then `CCCCCCCCCCCCC(NC(C)=O)(C(=O)OCC)C(=O)OCC`, with “inactive”; and `CC(C)NC[C@H](O)c1ccc2ccccc2c1`, with “inactive”; and `CCN(CC)c1ccc(/C=N/NC(=O)c2cnccn2)c(O)c1`, with 10 µM (active).
For `O=C(O)Cc1csc(-c2cccc(Oc3ccccc3)c2)n1` the value was “inactive”.
For `O=C(N/N=C/c1ccc([N+](=O)[O-])o1)c1cccc(S(=O)(=O)N2CCOCC2)c1` the value was “inactive”; for `CCC1C(C#N)=C(SC)NC2=C1C(=O)CC(C)(C)C2` (stereo not given), “inactive”.
Take `Cc1ccc(NC(=O)c2ccn(C(=O)Nc3ccccc3)n2)c(C)c1`: the Potency entry was “inactive”.
For `CCOC(=O)c1c(C)[nH]c(=S)c(C#N)c1-c1ccccc1` the value was “inactive”; for `Cc1nccn1CC(=O)N/N=C/c1ccc(O)c(O)c1`, 12.6 µM (active); for `COc1ccc(C2CC(c3ccccc3)=NN2C(=O)CSc2nccc(=O)[nH]2)cc1` (stereo not given), “inactive”.
For `COc1ccc(C2C(C#N)=C(/N=C/N3CCOCC3)OC3=C2C(=O)CC(C)(C)C3)cc1OC` (stereo not given) the value was “inactive”; for `O=C(CSc1ncn[nH]1)Nc1nc(-c2cccc([N+](=O)[O-])c2)cs1`, “inactive”.
For `CC1=NCCN1S(=O)(=O)c1cccc([N+](=O)[O-])c1` the value was “inactive”.
Take `c1cnn(-c2cc(N3CCOCC3)ncn2)c1`: the Potency entry was “inactive”.
For `O=[N+]([O-])c1ccccc1NCc1ccc(Cl)cc1` the value was “inactive”; for `Brc1ccc(CSc2ccc(-c3ccco3)nn2)cc1`, “inactive”; for `O=C1C(c2ccccn2)=[N+]([O-])c2ccccc21`, 12.6 µM (active).
Then `c1ccc(CSc2nnc(-c3ccco3)n2Cc2ccccc2)cc1`, with “inactive”; and `CC1(C)CC(=O)C(N=Nc2c(F)cccc2F)=C(O)C1`, with “inactive”; and `CC(C)C[C@@H](CC(=O)N[C@@H](CCC(=O)O)CC(=O)O)NC(=O)[C@@H]1CCCC[C@H]1NC(=O)C[C@@H](NC(=O)C[C@H](Cc1c[nH]c2ccccc12)NC(=O)[C@@H]1CCCC[C@H]1N)C(C)C`, with 15.8 µM (active).
Then `O=C(Cc1ccccc1)Nc1c(Cl)ccc2nsnc12`, with “inactive”; and `Oc1ccc(N2CCN(C(=S)NCc3ccccc3)CC2)cc1`, with “inactive”; and `O=C(/C=C/Sc1ncn[nH]1)c1ccc(Cl)cc1`, with 7.08 µM (active).
On to `O=S(=O)(NCCc1csc(-c2ccccc2)n1)c1cccnc1`, for which the Potency result was “inactive”.
Then `Cc1cc(=O)[nH]c(=S)[nH]1`, with “inactive”.
For `O=C(COC(=O)c1ccc2c(c1)OCCO2)NCc1ccccc1` the value was “inactive”; for `C=CCNC(=O)CSc1nc2scc(-c3ccco3)c2c(=O)n1CC=C`, “inactive”.
Then `O=C(CSc1nnnn1-c1ccc(O)cc1)c1ccc(F)cc1`, with “inactive”; and `O=C(NC(=O)N1CCSCC1)c1c(Cl)cccc1Cl`, with “inactive”; and `CN(C)C(=O)c1cccn(Cc2cccc(C(F)(F)F)c2)c1=O`, with “inactive”.
As to `O=C(NNC(=S)NC(=O)c1cn(-c2ccccc2)nc1-c1ccccc1)c1ccncc1`, the Potency is 14.1 µM (active).
Then `CCOC(=O)c1c(CC(C)C)csc1/N=C/C1=C(O)CCCC1=O`, with “inactive”.
Then `O=C(CCCCCNC(=O)c1ccccc1)N/N=C/c1ccccc1`, with “inactive”; and `Cc1cc(C)c(C)c(S(=O)(=O)N[C@@H](C)C(=O)OC(C)C(=O)NC(N)=O)c1C` (stereo not given in full), with “inactive”.
For `O=C(CCC(=O)Nc1ccccc1)N/N=C/c1ccccc1F` the value was “inactive”.
With `N#C/C(=C\c1ccc(O)c(O)c1)C(N)=O`, the Potency was 7.08 µM (active).
For the compound `Cc1ccc(C(C[N+](=O)[O-])c2c(C)cc3ccccn23)cc1` (stereo not given), the Potency was 25.1 µM (active).
For the compound `CS(=O)(=O)c1ccc(Cl)c(NC(=O)Nc2ccccc2)c1`, the Potency result is “inactive”.
Then `O=C(CCCN1C(=O)/C(=C\c2ccccc2)SC1=S)Nc1ccccc1O`, with “inactive”.
Then `CC(=O)N1CCC(N(C(=O)Nc2ccc(Cl)cc2)C(C)C)CC1`, with “inactive”; and `Cc1csc(NC(=O)NC2(C(F)(F)F)Oc3ccccc3O2)n1`, with “inactive”; and `Oc1ccc(N=Nc2nccs2)c(O)c1`, with 8.91 µM (active).
`CC#CC[N+](C)(C)CCCCCC`: the Potency result was “inactive”.
For `CC(=O)c1c(C)[nH]c(=S)c(C#N)c1-c1ccc(F)cc1` the value was “inactive”.
